# Assay outcomes as filed in PubChem BioAssay.
# This is a sample that favours compounds with a hit; in the whole collection about 7.6% have one here.
# Gal4-VP16 FLuc – VP16 counterscreen qHTS for inhibitors of ROR gamma transcriptional activity; Drosophila S2 Gal4-VP16 UAS-luciferase, luminescence, 20 h; Potency, µM (top dose mostly 53.6 µM), for inactives: at the top dose activity, negative = inhibition, hits mostly inhibitors; 3.5% of 310,000 active;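 further: Gal4-VP16 expression switched on by copper sulfate through the metallothionein promoter; potency means the concentration at half of the fitted maximal effect; on the % scale 0 is the no-effect control and ±100 the full control effect; nearly all actives have a fitted effect of over 50% in size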
# ELG1 repair inh – qHTS screen for small molecules that inhibit ELG1-dependent DNA repair in human embryonic kidney (HEK293T) cells expressing luciferase-tagged ELG1; HEK293T ELG1-luciferase reporter, luminescence, 16 h; DNA damage induced by 5-fluorouridine; Potency, µM (highest dose often 46.1 µM), inactives show at the top dose activity change, negative = inhibition, most hits filed as inhibitors; 2.3% of 330,000 active; AID 504467, 2011; further: potency means the concentration at half of the fitted maximal effect; on the % scale 0 is the no-effect control and ±100 the full control effect; nearly all actives have a fitted effect of over 55% in size
#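 Quantitative HTS, concentration-response format. 2,000 cells/well co-treated with 5-fluorouridine and compound, 16 hr in 5% CO2 at 37 °C; ONE-Glo luminescence read after 30 min.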
# p53 reactivation – qHTS assay for re-activators of p53 using a Luc reporter. H1299 p53-A138V BP100-luciferase reporter, luminescence, 24 h. Potency, µM (series often up to 92.2 µM), for inactives: at the highest dose activity change, positive = activation, actives largely listed as activators. 0.063% of 320,000 active; further: potency means the concentration at half of the fitted maximal effect; % of control where 0% means no effect; nearly all actives have a fitted effect of over 45% in size
#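 p53-null H1299 cells stably carrying temperature-sensitive p53-A138V and a BP100-luciferase reporter were pinned with compounds (4-point, 1:5 series) and held 24 hrs at 37 deg C. Luminescence was read 10 min after detection reagent.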
# Giardia killer – Small Molecules that selectively kill Giardia lamblia: qHTS | Giardia lamblia trophozoite viability | AID 540267, 2011 | 0.15% of 340,000 active | activity change, % at 7.66 µM, hits read low; in the data active means activity change below about -80%; inconclusive means between about -30% and that limit;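 further: parasites exposed to compound for two days anaerobically before the ATP read; on the % scale 0 is the no-effect control and ±100 the full control effect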
#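 Anaerobic 48 hrs incubation at 37 deg C of 100 trophozoites/well with test compounds; ATPLite 1-Step luminescence, 15-30 min RT, reports cellular ATP as viability.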
# BRCA1 expr up – qHTS Assay to Identify Small Molecule Activators of BRCA1 Expression; AID 624202, 2012; MCF7-BRCA1-FFLuc reporter, luminescence, 48 h; response scale: scaled: vehicle 0%, 10 µM genistein 100%; 1.1% of 380,000 active; Potency, µM (highest dose often 46.1 µM), for the others: at the highest dose activation, actives largely listed as activators; further: potency means the concentration at half of the fitted maximal effect; nearly all actives have a fitted effect of over 80% in size
#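 Luminescence from a BRCA1-driven firefly luciferase in MCF7 cells was read after 48 h compound exposure at 37 C. Data normalized against DMSO and a 10microM genistein activation control, then curve-fitted across the titration.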
# RORgamma inh – qHTS for inhibitors of ROR gamma transcriptional activity; Potency, µM (doses to about 53.6 µM), for the others: at the top dose activity change, negative = inhibition, actives largely listed as inhibitors; 5.4% of 310,000 active; Drosophila S2 Gal4-RORgamma UAS-luciferase reporter, 20 h; further: potency means the concentration at half of the fitted maximal effect; on the % scale 0 is the no-effect control and ±100 the full control effect; nearly all actives have a fitted effect of over 60% in size
# Target sequence (P51450 whole entry, looked up, the tested form may be a part): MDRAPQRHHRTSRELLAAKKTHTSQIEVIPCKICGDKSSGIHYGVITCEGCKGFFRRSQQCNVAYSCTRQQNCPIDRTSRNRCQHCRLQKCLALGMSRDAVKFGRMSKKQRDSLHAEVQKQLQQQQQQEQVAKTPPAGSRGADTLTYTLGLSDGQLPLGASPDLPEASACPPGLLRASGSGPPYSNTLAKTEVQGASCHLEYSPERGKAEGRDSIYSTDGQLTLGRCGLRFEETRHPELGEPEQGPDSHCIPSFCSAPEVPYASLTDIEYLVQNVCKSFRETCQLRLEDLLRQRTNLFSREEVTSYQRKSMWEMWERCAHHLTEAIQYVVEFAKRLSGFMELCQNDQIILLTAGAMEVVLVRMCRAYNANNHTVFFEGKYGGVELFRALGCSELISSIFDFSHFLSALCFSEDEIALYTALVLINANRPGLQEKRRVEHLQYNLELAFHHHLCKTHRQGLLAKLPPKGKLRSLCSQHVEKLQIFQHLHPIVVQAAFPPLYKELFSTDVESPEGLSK
#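 A Gal4/UAS one-hybrid system in insect cells: metallothionein-promoter Gal4–ROR gamma fusion plus Photinus luciferase reporter. Copper sulfate 700 uM final, 20 hr ambient incubation, luminescent detection after 10 min with reagent.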
# * hit, by the source's call; ? = inconclusive; . = no result shown; [ ] = another dose, or the depositor's remark. Unless noted, the call rests on the fitted dose curve; in most records, active means well fitted curve in the direction sought with a large enough effect; inconclusive means small, poorly fitted or top-dose-only effect, or another doubt; inactive means no such curve, though single readings can be large; an effect the other way counts as inactive or inconclusive.
SMILES,Gal4-VP16 FLuc,ELG1 repair inh,p53 reactivation,Giardia killer,BRCA1 expr up,RORgamma inh
O=c1c2c([nH]c3ccccc13)CCCCCC2,-14%,-15%,-18%,-4,-37%,26%
COCCN(C(=O)COC(=O)/C=C/c1cccc(OC)c1)c1c(N)n(CC(C)C)c(=O)[nH]c1=O,.,24%,0%,-20,-7%,.
CCOC(=O)c1ccccc1NC(=O)Nc1cc2c(cc1N1CCCC1)n(C)c(=O)n2C,.,.,.,.,-6%,.
O=C(CCc1ccccc1)Nc1cccc([N+](=O)[O-])c1,-18%,-19%,9%,7,-8%,7%
Cc1ccc(S(=O)(=O)c2cn(CC(=O)Nc3ccccc3C)c3cc4c(cc3c2=O)OCO4)cc1,.,.,.,.,4%,.
CCOc1cc(NC(=O)c2cccs2)c(OCC)cc1NC(=O)c1ccccn1,-1%,-2%,-1%,-5,-2%,-9%
Cc1cccc(NC(=O)c2ccc(OC3CSC3)cc2)c1,?,?,?,-7,11µM*,?
COc1ccc(C(=O)O/N=C(\N)c2ccccn2)cc1,18µM*,?,-14%,-7,?,14µM*
CC1=NC(=O)C(N=Nc2cccc(C(=O)O)c2)N1c1ccccc1 (configuration not stated),8.9µM*,?,-12%,-10,?,5.6µM*
Cc1cc(C)n(CC(C)NC(=O)c2cc(COc3ccc(F)c(F)c3)on2)n1 (configuration not stated),-30%,?,.,-19,92%,?
Cc1ccnc(NC(=S)NC(=O)c2ccco2)c1,?,?,26%,-21,?,4.5µM*
c1ccc(Cn2c(-c3ccccc3)c[n+]3c2SCCC3)cc1,-10%,13µM*,6%,-9,-50%,41%
O=C1CSC(c2cccnc2)N1Cc1cccnc1 (configuration not stated),-7%,-3%,-2%,1,-8%,-8%
O=C(NNC(=S)NC(=O)c1cccc([N+](=O)[O-])c1)c1ccc(Br)cc1,?,?,7%,3,-42%,11µM*
CCN(CC)S(=O)(=O)c1ccc(-c2nnc3sc4cccc(C)c4n23)cc1,-2%,23µM*,-6%,-28,-26%,2.2µM*
CC(=O)Nc1cccc(/C(C)=N/NC(=O)c2cccs2)c1,3%,?,17%,22,?,-7%
Cc1ccc(C(=O)Nc2cccc(C(=O)O)c2)cc1,18µM*,?,-10%,?,?,5µM*
O=c1c2ccccc2oc2ccc(C#CC3(O)CCCCC3)cc12,.,.,.,?,16%,.
O=C(CNC(=O)c1[nH]cnc1C(=O)NC(c1ccccc1)c1ccccc1)OCc1ccccc1,?,-18%,3%,11,7%,27%
Cc1cc(C)c(NC(=O)C(C)(C)C)c(Cl)c1,-2%,2%,-3%,-4,2%,-7%
S=C(NCCCCc1ccccc1)NCc1ccccc1,?,14%,-4%,-3,10%,16µM*
CCOC(=O)c1c(C)cc(O)c(C)c1O,-4%,.,.,.,.,-19%
Cc1cc(C)n2nc(SCCOc3ccc(F)cc3)nc2n1,6%,10%,8%,-6,-30%,23%
CN(C)S(=O)(=O)c1cccc(NC(=S)N/N=C/c2cccc(O)c2)c1,?,?,-3%,-9,-20%,8.9µM*
Cn1c(=O)c2cc(NC(=S)NC3CCCCC3)ccc2n1Cc1ccc(Cl)cc1,.,.,.,.,-43%,.
SMILES,Gal4-VP16 FLuc,ELG1 repair inh,p53 reactivation,Giardia killer,BRCA1 expr up,RORgamma inh
COCCNC(=O)c1c[nH]c2ccc(S(=O)(=O)N3CCc4ccccc43)cc2c1=O,-28%,10µM*,0%,7,-46%,?
C/C(=N\NC(=O)c1c(Cl)cnn1C)c1cccc(NC(=O)c2ccc(C)cc2)c1,-11%,?,16%,-18,6.3µM*,-9%
Cc1ccc2c(C)c(C(=O)N(C)C(C)c3ccncn3)oc2c1C (configuration not stated),19%,-7%,-10%,-6,61%,0%
O=C(N/N=C/c1ccccc1OC(=O)c1ccc2c(c1)OCO2)c1ccccc1,?,?,?,-2,-66%,11µM*
CC(C)(C)n1[nH]c2c3c(ccc2c1=O)C(=O)c1ccccc1C3=O,-19%,-1%,?,?,-76%,?
O=C(NCc1ccccc1)c1cnc2n(c1=O)CCS2,1%,13%,-5%,6,37%,9%
Cc1c(N=Cc2c(O)n(C)c(=O)c3ccccc23)c(=O)n(-c2ccccc2)n1C,-9%,-12%,0%,2,-1%,-1%
S=C(Nc1ccccc1)Nc1ccccn1,.,.,.,.,53%,.
CCc1cccc(CC)c1NC(=O)/C(C#N)=C/c1ccccc1C(F)(F)F,10µM*,?,-35%,-12,-92%,11µM*
CCc1cccc(NC(=S)Nc2cccc3ccccc23)c1,7.9µM*,0%,0%,-1,-22%,4µM*
CC(NCc1ccc(S(N)(=O)=O)cc1)C(=O)Nc1ccc([N+](=O)[O-])cc1Cl (configuration not stated),-5%,23µM*,-5%,-29,-17%,7%
O=C(NC(=S)N1CCN(c2ccc(O)cc2)CC1)c1cccs1,2.8µM*,13µM*,0%,-14,-9%,3.5µM*
S=c1nc(SCc2ccccc2)[nH]c2ccccc12,10µM*,5%,2%,-7,-55%,1.4µM*
COc1ccc(/C=N/NC(=O)c2ccccc2O)cc1CSc1ccccn1,?,12%,22%,-20,-11%,16µM*
COc1ccc(NC(=O)COc2ccccc2F)cc1S(=O)(=O)N1CCCCC1,2%,0%,?,-4,-23%,-1%
COc1c(O)cc(O)cc1O,7%,.,.,.,.,7%
O=C(CSc1nnc(-c2cccnc2)o1)Nc1cccc(F)c1,.,?,15%,-27,10µM*,.
CCc1ccc(NCc2nc3ccccc3c(=O)[nH]2)cc1,?,?,.,-4,6%,?
Cc1ccccc1NC(=O)C(C)SCc1ccccc1 (configuration not stated),1%,-6%,.,-11,20%,8%
